PubChem BioAssay (NCI)
This is part of a sample that, as a whole, favours compounds with a hit. Of some 83,000 tested, about 20% had one in any assay.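 Treatment: one concentration, 48 hours, 96-well format. Scoring: percent growth, with anything below 10 considered active.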 A number with no mark means an inactive call. Activity calls are given as the source filed them.

Tested on: NCI-H460 lung
Assay: NCI-60 one-dose screen, 48 h (100 = growth as untreated, 0 = no growth, -100 = all killed)
Conditions: 10 µM unless noted
Method: Growth inhibition of the NCI-H460 human Non-Small Cell Lung tumor cell line is measured as a screen for anti-cancer activity. Cells are grown in 96 well plates and exposed to the test compound for 48 hours. Compounds are tested at a single concentration, which is 10^-5 M for most compounds. The reported endpoint is percent growth (GI% or GIPRCNT), where numbers from 0 - 100% represent growth inhibition, and numbers from -100% - 0 represent cell death. For example, a value of 40 represents 60% growth inhibition. A value of 0 means no net growth occurred over the course of the experiment. A value of -40 indicates 40% of cells at the beginning of the experiment died by the end of the experiment. A value of -100 means all cells are dead at the end of the experiment.
NCI-60 Human Tumor Cell Lines Screen was performed using the standard one-dose NCI protocol, which is described in more detail at https://dtp.cancer.gov/discovery_development/nci-60/default.htm.
Compounds with GIPRCNT values below 10 were considered active. Activity score was based on GIPRCNT using the following formula: […]
Score is 0 for GIPRCNT values of 100 or above, 50 for GIPRCNT values of 0, and 100 for GIPRCNT values of -100.

Compound	growth
CCOC(=O)CC(C#N)(CC(=O)OCC)C(=O)OCC	115%
CCC(=O)Oc1cc(/C=C/C(=O)O[C@H]2C[C@H]3CN4CCc5c([nH]c6cc(OC)ccc56)[C@@H]4C[C@@H]3[C@@H](C(=O)OC)[C@@H]2OC)ccc1OC	93.5%
Nc1nc(-c2cc3ccccc3o2)cc(=O)c(=O)[nH]1	98.1%
O=C(CCCn1c2c(sc3ccccc32)c(=O)n2nnc(-c3ccccc3)c12)NCCc1cnc[nH]1	-93.2% (active)
COc1ccc(-c2nc(-c3ccccc3)c(-c3ccccc3)n2C2CC2)cc1OC1CCCCC1	30.9%
CCC(c1cccc(Br)c1)C(C(=O)O)c1ccc(OC)cc1 (stereo not given)	107%
c1cc(-c2ccc3c(c2)OCO3)n2nccc2n1	101%
Cc1cccc(-n2c(C)nc3ccc(NC(=O)NCCCl)cc3c2=O)c1	100%
CC/C=C\C[C@H]1C/C=C2/C(=O)C(Cl)=C[C@@H]2C/C=C\CCCC(=O)O1	-43% (active)
O=C(Nc1ccc(OCc2nnc(-c3ccc(Cl)cc3)o2)c(F)c1)Nc1ccc(Cl)c(Cl)c1	29.2%
CN(C)c1ccc(/C=C\N=Nc2ccc(Br)cc2)cc1	51.2%
CCCCCCCCCCn1cc[n+](C)c1	23.6%
COc1cc(C2C=C(C)N=C3SC(C)=NN32)cc(OC)c1OC (stereo not given)	114%
CCCCCCc1nc2c(c(C)nn2-c2ccccc2)c2c1CCCCC2	110%
CC1=C(C#N)C(C)(C)C(C#N)=C(C)N1	106%
COc1cc(C2CC(c3c(C)[n+]([O-])c4ccccc4[n+]3[O-])=NN2)cc(OC)c1OC (stereo not given)	112%
Cc1cc(C)c(S(=O)(=O)N2CCN(c3cc4c(cc3F)c(=O)c(C(=O)O)cn4C3CC3)CC2)c(C)c1	39.5%
O=C(c1ccccc1)C(Cl)C(Cl)c1ccccc1 (stereo not given)	93.7%
CNC(=O)c1cc(Oc2ccc3c(c2)sc2nc(-c4ccc(Cl)cc4)cn23)ccn1	81.8%
COc1cc(CCn2nnc3c(NCCCCO)ncnc32)cc(OC)c1	105%

Compound	growth
CCC(c1ccc(OC)cc1)C(CC)c1ccc(OCC[N+](C)(C)C)cc1 (stereo not given)	59%
C=C1C(=O)O[C@H]2[C@H]1CC/C(COC(=O)NCc1cc(OC)cc(OC)c1)=C\CC[C@@]1(C)O[C@@H]21	34.9%
O=C(CN1CCN(c2cc3c(cc2F)c(=O)c(C(=O)O)cn3C2CC2)CC1)Nc1ccc(C(=O)/C=C/c2ccc(Cl)cc2)cc1	112%
COc1cc2c3c(c(=O)oc2cc1OS(=O)(=O)c1ccc(C(F)(F)F)cc1)CCCCC3	89.9%
Cc1nc2sccn2c1-c1csc(Nc2ccccc2Cl)n1	35.3%
COc1cccc(C2CC(=O)Nc3c2c(C)nn3-c2nc3ccccc3[nH]2)c1OC (stereo not given)	50.2%
O=C(CCl)NCCNc1nccc(Nc2ccc(S(=O)(=O)Nc3ccccn3)cc2)n1	2.9% (active)
Nc1c(C(=O)Nc2cccc(C(F)(F)F)c2)sc2nc3c(cc12)CCCCCC3	4.27% (active)
CC1=NN2C(=NC3=C(CCC/C3=C\c3ccc(Cl)cc3)C2c2ccc(Cl)cc2)S1 (stereo not given)	101%
CCCCNc1nnc(-c2cc(-c3cc4ccccc4o3)nn2-c2ccccc2)o1	98.7%
Cc1ccc(OCCn2c(C)nn(-c3ccc(Cl)cc3)c2=O)cc1	106%
COc1cccc2cc(-c3cc4ccccc4[nH]3)c(=NC(=O)c3ccc(Cl)cc3)oc12	85.3%
CN(C)CCCNC(=O)C(c1ccccc1)c1ccccc1	112%
Cc1ccc2c(c1)C(=O)C(c1c(-c3[nH]c(=O)c4ccc(C)cc4c3O)c(O)c3ccccc3c1O)=NC2=O	-39.8% (active)
NC(=O)c1cccc(N2Cc3ccccc3OC3=C2C(=O)c2c(O)ccc(O)c2C3=O)c1	-27.5% (active)
CC1CCN(C(=O)CSc2nc3sc4c(c3c(=O)[nH]2)CCCC4)CC1	120%
CC/C=C\C[C@H](O)C/C=C1/C(=O)C(Cl)=C[C@@H]1C/C=C\CCCC(=O)OC	-31.6% (active)
O=C(O)c1ccc(-n2cc(CNc3ccc(C(F)(F)F)cc3)c(-c3ccccc3)n2)cc1	94.3%
CCOC(=O)/C=C\C(=O)NC(N)=O	110%
CCN1C(=O)N(CC)C2C1NN=c1s/c(=C\c3cccc(F)c3)c(=O)n12 (stereo not given)	1.33% (active)
